D1 potentiator: potentiators of human D1 dopamine receptor. P21728. HEK293 TREx D1 cells, calcium flux, dopamine EC20 potentiation. potentiation, % at 10 µM. 360,000 compounds, 0.036% hits. AID 504651; in the data active = potentiation above about 30%
Target sequence (P21728 whole entry, looked up): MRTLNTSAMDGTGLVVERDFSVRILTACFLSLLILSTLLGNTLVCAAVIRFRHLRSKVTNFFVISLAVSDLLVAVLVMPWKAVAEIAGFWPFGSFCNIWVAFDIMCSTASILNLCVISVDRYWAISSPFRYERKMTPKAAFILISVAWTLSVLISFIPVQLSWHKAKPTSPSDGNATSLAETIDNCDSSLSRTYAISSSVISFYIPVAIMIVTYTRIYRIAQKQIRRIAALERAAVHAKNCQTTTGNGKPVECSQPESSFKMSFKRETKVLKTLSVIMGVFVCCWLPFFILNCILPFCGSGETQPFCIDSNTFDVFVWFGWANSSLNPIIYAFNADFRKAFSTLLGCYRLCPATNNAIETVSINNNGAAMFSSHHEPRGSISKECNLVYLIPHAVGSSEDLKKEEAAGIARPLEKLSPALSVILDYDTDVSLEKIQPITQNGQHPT
TRHR enhancer: TRH receptor (human) allosteric enhancement; TRHR cells, fluo-8 calcium fluorescence, EC20 TRH enhancement; enhancement, % at 2 µM; 360,000 compounds, 0.66% hits; AID 493056; in the data active = enhancement above about 30%
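TRHR-expressing cells loaded with fluo-8 calcium dye were read kinetically (ex 480/em 530) during compound addition, then stimulated with an EC20 of TRH (10 nM final). Enhancement of the Gq-mediated intracellular calcium response was scored.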
Epigenetic reg: regulators of epigenetic silencing causing reporter derepression in mouse cells; murine LDR cells, GFP reporter derepression, 30 h; AID 1865; Potency, µM (series often up to 53.9 µM), actives largely listed as activators; 280,000 compounds, 0.2% hits; active = well fitted activation curve with a large enough effect; inconclusive = small, poorly fitted or top-dose-only effect; note: nearly all actives have a fitted effect of over 60% in size
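Readout is the number of GFP-expressing murine LDR cells, counted by cytometry following washing. Cells were treated with compound for 30 h at 37 C; the stably integrated CMV-GFP locus is normally silent.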
D1 antag: antagonists of human D1 dopamine receptor; activity change, negative = inhibition, % at 10 µM; 360,000 compounds, 3.2% hits; P21728; HEK293 TREx D1 cells, calcium flux, dopamine EC80; active compounds read low; in the data active = activity change below about -30%
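HEK293 T-REx cells expressing inducible, force-coupled D1 receptor; no-wash Ca dye, 30–90 min RT. Cmpd → 180 s read at 1 Hz → EC80 DA → 180 s read.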
D1 agonist: human D1 receptor agonism. HEK293 T-REx D1 cells, calcium flux, agonist mode. 360,000 compounds, 1% hits. activation, % at 2 µM
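Inducible HEK293 T-REx D1 cells, force-coupled to calcium signalling, were plated at 4000 cells/well with tetracycline and held overnight at 30 C. After no-wash calcium dye loading, compound-evoked calcium rise over 180 s flagged agonists.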
TRHR agonist: agonists of human TRH receptor; TRHR cells, calcium flux fluo-8, FDSS agonist mode; activation, % at 2 µM; 360,000 compounds, 0.18% hits; AID 493084
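Read-out: compound-evoked intracellular calcium rise in TRHR cells, fluo-8 dye, kinetic FDSS fluorescence at 1 s/cycle following a 10-cycle baseline. Cells cultured overnight before dye loading (30 min–1.5 h, RT).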
Of the large screens only hits and unclear results are named; the others gave an inactive call; ! = a repeat was not active. A selection: hits, their analogues and other compounds. The true share with any hit is near 4.6%. Cut-off read from the data, not from the text of the source, unless noted: active = activation above about 30%; inactive = the rest.

COC(=O)Cc1c(C)c2ccc3c(c2oc1=O)CN(Cc1ccc(Cl)cc1)CO3	none
N#C/C(=C/c1ccc(O)c(O)c1)C(=O)NCc1ccc(Cl)cc1	D1 antag -33, D1 agonist 79 (no result: D1 potentiator, Epigenetic reg)
Cc1nc2cccnc2n1-c1cccc(C(=O)N2CCN(c3cccc(Cl)c3)CC2)c1	D1 antag -32
Cc1noc(C(=O)N2CCN(c3ccc(F)cc3)CC2)c1Cl	D1 antag -69
COc1cccc(CNc2ccc([N+](=O)[O-])cc2C)c1	none
Cc1c(C(C)(C)C)s/c(=N/S(=O)(=O)c2ccccc2)n1C	D1 antag -35 (no result: Epigenetic reg)
O=C(Nc1ccc(Cl)cc1)c1ccc(OCC2CCCO2)cc1 (centres undefined)	D1 antag -66
Cc1ccc(NC(=O)Cn2cc(C(=O)C3CC3)c3ccccc32)c(C)c1	TRHR enhancer 36.3!
FC(F)(F)c1cccc(N2CCN(c3ncnc4c3nc3n4CCCC3)CC2)c1	none
O=C(O)CSc1cccc2cccnc12	Epigenetic reg 18µM
CCCC(=O)N1CCN(c2ccc(NC(=O)c3ccc(Br)o3)cc2)CC1	D1 antag -43.0
CCn1c2c(c(=O)n3ncc(C(=O)Nc4ccc(F)c(Cl)c4)c13)CN(Cc1ccc(OC)cc1)CC2	none
O=C(N/N=C/c1cccs1)c1ccc(NC(=O)c2ccccc2Cl)cc1	D1 antag -53
O=C(Nc1c[nH]c2c(Cl)cccc2c1=O)N1CCN(c2ccccn2)CC1	TRHR enhancer 31 (no result: Epigenetic reg)
O=C1C2CCCCN2C(=O)N1CCN1CCN(c2ccc([N+](=O)[O-])cc2)CC1 (centres undefined)	D1 antag -32.7
O=C(c1ccc2c(c1)N(Cc1c(F)cccc1Cl)C(=O)c1ccccc1S2)N1CCOCC1	none
CCOc1ccc(NC(=O)C2Cc3ccccc3N2C(=O)c2ccccc2)cc1 (centres undefined)	none
Cc1cccc(OCCSc2nnc(-c3cccs3)o2)c1	D1 agonist 44
CSCCC(NC(=O)c1ccccc1)C(=O)OCC(=O)c1ccc[nH]1 (centres undefined)	none
COCCCNC(=O)C1CCN(C(=O)c2cnn(-c3ccccc3)c2-n2cccc2)CC1	none
NC(=O)COC(=O)c1cccc(S(=O)(=O)N2CCN(c3ccccc3)CC2)c1	none
Fc1ccc(OCc2nc(-c3ccc(Br)o3)no2)c(F)c1	none
Cc1ccc(N2CCn3c2nc2c3c(=O)n(CCc3ccccc3)c(=O)n2C)cc1C	none
COC(=O)c1cn(CC(=O)N2CCCCCC2)c2ccccc12	none
COc1ccc(/C=C2\SC(=S)N(C(C)C(=O)NC3C=CS(=O)(=O)C3)C2=O)cc1 (centres undefined)	none (no result: Epigenetic reg)
Cc1ccc(CN2C(=O)C3(SCC(=O)N3c3ccc(C)c(C)c3)c3ccccc32)cc1 (centres undefined)	none
Cc1ccc(Nc2nnc(-c3ccc(C)c(S(=O)(=O)N4CCOCC4)c3)c3ccccc23)c(C)c1	D1 antag -45
CCC(=NCCc1c(C)[nH]c2ccc(OC(F)(F)F)cc12)C1=C(O)CC(c2ccccc2)CC1=O (centres undefined)	none
C=C[C@@](C)(O)CC[C@@H]1[C@@]2(C)CCCC(C)(C)[C@@H]2CC[C@@]1(C)O	D1 agonist 48.8
O=C(c1ccc2c(c1)N(Cc1cccc(Cl)c1)C(=O)c1ccccc1S2(=O)=O)N1CCC(Cc2ccccc2)CC1	D1 antag -34.1
CN(C)/C=C1\SC(=S)N(c2ccc(Br)cc2)C1=O	D1 agonist 41
O=C(Cc1ccc(-c2ccccc2)cc1)Nc1ccccc1	D1 agonist 33 (no result: Epigenetic reg)
O=C(c1ccc(CS(=O)c2ccccc2Cl)o1)N1CCN(c2cccc(C(F)(F)F)c2)CC1 (centres undefined)	none
COc1ccccc1CNC(=O)CCC1N=C2c3ccccc3N=C(SCC(N)=O)N2C1=O (centres undefined)	D1 antag -37
Cc1ccc(S(=O)(=O)N2CCC(=O)N2)cc1	D1 antag -67.8
CC(=O)Nc1cccc(C(=O)OCC(=O)NC(=O)Cc2ccccc2)c1	D1 antag -33.3 (no result: Epigenetic reg)
CCOC(=O)c1sc(NC(=O)c2cccc(S(=O)(=O)N3CCN(C)CC3)c2)cc1C	D1 antag -35.4
O=C(Nc1nnc(-c2ccccc2)o1)c1ccc(Cl)cc1	none
O=C(NNC(=S)NC(=O)C12CC3CC(CC(C3)C1)C2)c1ccncc1	D1 agonist 136, TRHR agonist 36
Cn1c(-c2ccccc2)cnc1NCc1ccccc1	none (no result: Epigenetic reg)
COc1ccc(S(=O)(=O)Nc2ccc(-c3cn4c(C)csc4n3)cc2)cc1	D1 antag -72
COc1ccccc1NC(=O)OCC#CCOC(=O)Nc1ccccc1OC	D1 antag -58
Cc1cc2c(c(=O)n1Cc1ccc3c(c1)OCO3)C(c1cccnc1)C(C#N)=C(N)O2 (centres undefined)	D1 antag -90
COc1ccc(C2=CC(=O)N(Nc3ccccc3)C2=O)cc1	Epigenetic reg inconclusive
CC(C)c1ccc(S(=O)(=O)/N=C2\C=C(NS(=O)(=O)c3ccccc3)C(=O)c3ccccc32)cc1	none (no result: Epigenetic reg)
COc1ccc(CN(C)CC(=O)NC(=O)NCc2ccccc2)c(OC)c1	D1 antag -55.2
CCC(NC(=O)c1cc(COc2c(F)cccc2F)on1)c1ccncc1 (centres undefined)	none (no result: Epigenetic reg)
Cc1ccc(C(=O)CCC(=O)OCC(=O)NNC(=O)c2ccccc2Cl)cc1	TRHR enhancer 32 (no result: Epigenetic reg)
CCN(CC)S(=O)(=O)c1cccc(S(=O)(=O)N2CCCCC2)c1	D1 antag -33
Cc1ccc(CSc2nc3c(c(=O)[nH]2)C(c2ccncc2)C2=C(CCCC2=O)N3)cc1 (centres undefined)	D1 antag -48.2
CCN(CCCNC(=O)CSc1cc(=O)n(CC)c2ccccc12)c1cccc(C)c1	none
COc1ccc(-c2nc(CS(=O)(=O)CC(=O)NCCCN3CCN(C)CC3)c(C)o2)cc1	D1 antag -38 (no result: Epigenetic reg)
c1ccc2c(Nc3ccc4c(c3)OCCO4)c3c(nc2c1)CCC3	none
COc1cc(C(CC(=O)NCc2ccc(F)cc2)N2Cc3ccccc3C2=O)cc(OC)c1OC (centres undefined)	none
CC1(C)Cc2cccc(C(=O)Nc3ccc(Cl)cc3)c2O1	D1 antag -34.2
CC(C)NC(=O)Cn1c(=O)cnc2ccccc21	D1 antag -55
CN(C)CCOc1ccc2c(c1)Sc1ccccc1CC2=O	D1 antag -30
COc1ccc(C2=C/C(=C\c3cccc(OC(C)=O)c3)C(=O)O2)cc1	D1 antag -31, D1 agonist 81
O=C(NCCCn1ccnc1)c1cccc(S(=O)(=O)Nc2ccc(Br)cc2)c1	TRHR enhancer 36, D1 agonist 51 (no result: Epigenetic reg)
c1cc2c3c(cccc3c1)NC1(CCC3(CC1)Nc1cccc4cccc(c14)N3)N2	D1 antag -40.2
COCC1=C2c3ccccc3[C@@H]3CNC(=O)C3(C(=O)OC)C[C@@H]2n2c(=O)n(-c3ccccc3)c(=O)n2C1 (some centres undefined)	none (no result: D1 potentiator, TRHR enhancer, D1 antag, D1 agonist, TRHR agonist)

Compound activity (PubChem BioAssay)
